Screens deposited in PubChem by several laboratories.
Beta apoptosis: beta cell apoptosis inhibition. INS-1E cytokine-induced death, ATP luminescence, 48 h; percent of positive-control rescue, neutral wells zero. protection from apoptosis, % (concentration not given with the values). actives 0.8% (n = 300,000);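 active = Every replicate reaches about 75%, or at least half do and their mean reaches it too, limit read from the data; inconclusive = At least half of replicates reach the limit but their mean does not; inactive = Under half of replicates reach the limit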;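 also: higher means more ATP so stronger rescue from cytokine killing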
MPTP block: blocks calcium-induced mitochondrial swelling | AID 602449 | isolated mouse mitochondria, Ca2+ swelling absorbance, 30 min | actives 1.4% (n = 360,000) | inhibition, % at 10 µM;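 active = inhibition of 50% or more, scaled per plate between neutral and stimulator controls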
Calb FLC: C. albicans growth modulation with fluconazole; actives 0.57% (n = 300,000); C. albicans CaCi-2 (fluconazole-resistant clinical isolate) + fluconazole, Alamar Blue growth, 48 h; growth inhibition, % (test concentration not listed);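 active = growth inhibition above about 58% in most replicates, limit read from the data, passing the limit was not always enough; inconclusive = exactly half the replicates above a set limit; inactive = most replicates below a set limit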;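 also: all wells also contain fluconazole at 8 µg/ml as a sub-toxic cotreatment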
CSC inhib: blocks cancer stem cells; cancer stem cell-like cells viability, luminescence; inhibition, % at 7.5 µM; actives 1.1% (n = 300,000); AID 2717; in the data active = inhibition above about 75%; inconclusive = no clear call, values can overlap the other calls; tested in HMLE shEcad cells
SKKanGAS inh: blocks kanamycin growth of S. pyogenes SKKanGAS strain; BacTiter-Glo, 6 h; inhibition, % at 7.5 µM; actives 1.3% (n = 300,000); AID 1662;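 active = mean replicate score, as percent of positive control median, at least 50; inconclusive = mean below 50 but one replicate at or above 50; inactive = mean and every replicate below 50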;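 also: strain carries kanamycin resistance gene driven by streptokinase promoter and grows in 40 µg/ml kanamycin; loss of luminescence reflects streptokinase promoter inhibition or plain growth inhibition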
Mdm2-MdmX inh: disrupts the human Mdm2-MdmX interaction; O15151+Q00987; SaOS-2 split-luciferase Mdm2/MdmX complementation, luminescence; inhibition, % at 8 µM; actives 3% (n = 330,000);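 active = inhibition of at least 50% at 8 µM in the primary screen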
MPTP counter: membrane potential counter-screen of mitochondrial pore inhibitors; actives 78% (n = 5,000); inhibition, % at 10 µM; isolated mitochondria, Rhodamine 123 fluorescence; AID 624504; shares compounds with MPTP block; in the data active = inhibition above about 22%
MPTP swell DR: MPTP inhibition, dose response swelling confirmation; shares compounds with MPTP block; isolated mitochondria swelling, absorbance; IC50, µM; actives 58% (n = 780); in the data active = IC50 below about 20 µM
MPTP counter DR: counter-screen for mitochondrial permeability transition pore inhibitors, dose response; shares compounds with MPTP block; isolated mitochondria counterscreen, fluorescence read-out; IC50, µM; actives 49% (n = 780); in the data active = IC50 below about 80 µM
Hits are given with their value; . = inactive; ? = inconclusive; / = not tested or not shown. An excerpt weighted towards active compounds, which were near 5.4% of everything screened.

SMILES	Beta apoptosis	MPTP block	Calb FLC	CSC inhib	SKKanGAS inh	Mdm2-MdmX inh	MPTP counter	others
c1ccc(COc2ccc(OCCCCN3CCCCC3)cc2)cc1	.	74	.	.	.	.	.	MPTP swell DR=6.7;MPTP counter DR=19
Cc1ccc(-c2csc(/C(C#N)=C(\O)CCl)n2)cc1	/	91	.	/	.	/	64
CN1C(=CC=C2C=C(I)C(=O)C(I)=C2)C(C)(C)c2ccccc21	/	67	/	/	/	/	.
O=C(NCc1ccc2c(c1)CCO2)Nc1cccc(C(F)(F)F)c1	.	67	.	.	.	.	83
Cc1ccc(C)c(NC(=O)CS(=O)(=O)c2c[nH]c3ccccc23)c1	.	.	.	.	.	.	/
CC(Oc1ccc(Br)cc1Cl)C(=O)Nc1ccncc1 (configuration not stated)	/	77	.	/	.	.	80
CC(=O)NS(=O)(=O)c1ccc(NC(=S)Nc2ccccc2)cc1	.	.	.	.	.	.	/
O=C(CONS(=O)(=O)c1ccc(Cl)cc1)NCCNc1ncc(C(F)(F)F)cc1Cl	.	70	.	.	.	.	77
Cc1ccc2nc(NCc3ccc(F)cc3)c3nncn3c2c1	.	.	.	.	.	.	/
CC1(C)CC(=O)C(C(C2=C(O)CC(C)(C)CC2=O)c2ccc(Cl)c([N+](=O)[O-])c2)C(=O)C1 (configuration not stated)	.	.	.	.	.	.	/
S=C(NCCSCc1ccccc1Cl)Nc1ccccc1	.	82	.	.	.	.	104
Cc1sc2ncn(CC(=O)N3CCCC(C)C3)c(=O)c2c1S(=O)(=O)N1CCCCC1 (configuration not stated)	.	.	.	.	.	.	/
COc1ccc(CCNC(=O)C2CCN(Cc3nc(-c4ccccc4C)oc3C)CC2)cc1OC	.	81.8	.	.	.	.	.	MPTP swell DR=9.72;MPTP counter DR=22.6
COc1ccc(-c2oc(=O)c3cc(OC)c(OC)cc3c2-c2ccc3c(c2)OCO3)cc1	.	.	/	.	/	.	/
O=C(Nc1cccc(C(F)(F)F)c1)c1cc(-c2ccc(F)cc2)on1	.	67	.	/	.	.	.	MPTP swell DR=.;MPTP counter DR=.
CC(C)(C)NCC(O)COc1ccccc1C1CCCC1 (configuration not stated)	.	95	/	.	/	.	.	MPTP swell DR=6.8;MPTP counter DR=56
CC(C)(C)n1nnnc1C(c1cccs1)N(Cc1ccccc1)Cc1cccnc1 (configuration not stated)	.	.	.	.	.	.	/
O=C(Nc1ccccc1C(F)(F)F)c1cc(-c2cccc(O)c2)on1	.	.	.	.	.	.	/
O=C(O)C1CN(C(=O)c2ccccc2)c2cc(Cl)ccc2O1 (configuration not stated)	.	.	.	.	.	.	/
O=C(CSc1ccc(C(F)(F)F)cc1[N+](=O)[O-])Nc1ccc2ccccc2c1	.	74	.	.	.	.	.	MPTP swell DR=.;MPTP counter DR=.
CN(C)S(=O)(=O)c1ccc(Nc2nc(C3CC3)nc3c2nnn3Cc2ccccc2Cl)cc1	88	62	.	/	.	.	29
O=C(Nc1ccc(F)cc1)Nc1cccc(Br)c1	.	88.9	.	.	.	.	91.1
CCOC(=O)c1ccc(N2CCN(c3ccccc3F)CC2)c(NC(=O)Nc2ccccc2)c1	.	96	.	.	.	.	87
Cc1nc2c(OCc3ccc(C(F)(F)F)cc3)cccn2c1N(C)CC1CC1	/	81	/	/	/	/	107
O=[N+]([O-])c1cccc(-c2c(-c3ccccc3)ncc3ccc(F)cc23)c1	.	.	/	.	/	.	/
SMILES	Beta apoptosis	MPTP block	Calb FLC	CSC inhib	SKKanGAS inh	Mdm2-MdmX inh	MPTP counter	others
O=C(O)c1ccc(S(=O)(=O)N2CCc3ccccc3C2)cc1	.	.	.	.	.	.	/
CCOC(=O)c1cc(C)n(CCc2ccccc2)c1C	.	.	.	.	.	.	/
CC(Sc1nnc(COc2ccc([N+](=O)[O-])cc2)n1C)C(=O)O (configuration not stated)	.	.	.	.	.	.	/
O=C(c1cccc(S(=O)(=O)N2CCN(c3ccccc3)CC2)c1)N1CCCC(C(F)(F)F)C1 (configuration not stated)	.	68	.	.	.	.	71
COc1ccc(Cn2c(=O)oc3ccc(C)cc32)cc1OC	.	72	.	.	.	.	35
Cc1onc(-c2ccc(Cl)cc2)c1-c1ccnc(SCC(=O)Nc2cc(Cl)cc(Cl)c2)n1	.	50.1	.	.	.	.	51.4
